# Test results as given in publication PMC7862700, “An all-to-all approach to the identification of sequence-specific readers for epigenetic DNA modifications on cytosine”.
# Assays:
# Experiment in all cases: DAPPL (digital affinity profiling via proximity ligation, sequencing); 10 mM Tris-HCl pH 7.5, 50 mM NaCl, 1 mM DTT, 4% glycerol, room temperature, 30 min; GST-TFs on glutathione beads, 16-mer random dsDNA library, 0.1% formaldehyde crosslink after washing; high values mean tight binding
# FLI1 = target: T1, FLI1 (Homo sapiens, UniProt Q01543 1-452); conditions: protein: recombinant; tags: N-terminal GST; dsDNA, one strand shown
# T1 sequence: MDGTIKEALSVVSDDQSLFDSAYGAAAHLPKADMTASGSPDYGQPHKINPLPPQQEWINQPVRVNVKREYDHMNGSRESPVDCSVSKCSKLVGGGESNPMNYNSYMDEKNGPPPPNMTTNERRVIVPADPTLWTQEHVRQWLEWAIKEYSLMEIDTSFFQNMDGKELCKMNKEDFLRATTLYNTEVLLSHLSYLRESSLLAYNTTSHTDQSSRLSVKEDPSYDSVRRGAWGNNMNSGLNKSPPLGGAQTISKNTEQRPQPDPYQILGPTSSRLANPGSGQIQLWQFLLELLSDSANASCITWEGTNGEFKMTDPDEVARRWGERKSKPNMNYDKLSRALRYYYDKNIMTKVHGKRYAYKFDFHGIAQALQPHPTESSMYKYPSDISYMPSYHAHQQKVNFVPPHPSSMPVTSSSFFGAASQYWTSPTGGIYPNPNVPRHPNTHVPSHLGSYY
# Summary of the method: (§1)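 Sequencing on an Illumina NextSeq500 followed washing, crosslinking with 0.1% formaldehyde, proximity ligation (BsaI/T4 ligase, 1 h, 37 °C) and PCR amplification of pools that had been incubated for 30 min at room temperature with 200 nmole of a random double-stranded 16-mer DNA library in Tris/NaCl/DTT/glycerol buffer. Each pool held DNA-barcoded human transcription factors, expressed in yeast as GST fusions and captured on glutathione beads, plus a tag-only sample. Binding signal is a hexamer's read frequency for a factor divided by its frequency in the tag-only sample.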
# ELK1 = target: T2, ELK1 (Homo sapiens, UniProt P19419 1-428); conditions: protein: recombinant; tags: N-terminal GST; dsDNA, one strand shown
# T2 sequence: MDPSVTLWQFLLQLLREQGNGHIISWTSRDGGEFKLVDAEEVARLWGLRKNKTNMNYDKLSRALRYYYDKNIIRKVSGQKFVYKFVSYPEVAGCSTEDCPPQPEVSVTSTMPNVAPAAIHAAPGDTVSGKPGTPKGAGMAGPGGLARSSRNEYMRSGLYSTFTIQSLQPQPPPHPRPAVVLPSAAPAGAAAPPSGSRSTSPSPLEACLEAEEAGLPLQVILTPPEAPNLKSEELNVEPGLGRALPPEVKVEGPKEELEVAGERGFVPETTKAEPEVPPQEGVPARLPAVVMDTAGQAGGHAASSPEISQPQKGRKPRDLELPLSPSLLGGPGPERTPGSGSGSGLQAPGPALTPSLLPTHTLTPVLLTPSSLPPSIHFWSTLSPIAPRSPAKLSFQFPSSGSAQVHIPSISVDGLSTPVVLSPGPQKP
# Summary of the method: as §1
# GABPA = target: T3, GABPA (Homo sapiens, UniProt Q06546 1-454); conditions: protein: recombinant; tags: N-terminal GST; dsDNA, one strand shown
# T3 sequence: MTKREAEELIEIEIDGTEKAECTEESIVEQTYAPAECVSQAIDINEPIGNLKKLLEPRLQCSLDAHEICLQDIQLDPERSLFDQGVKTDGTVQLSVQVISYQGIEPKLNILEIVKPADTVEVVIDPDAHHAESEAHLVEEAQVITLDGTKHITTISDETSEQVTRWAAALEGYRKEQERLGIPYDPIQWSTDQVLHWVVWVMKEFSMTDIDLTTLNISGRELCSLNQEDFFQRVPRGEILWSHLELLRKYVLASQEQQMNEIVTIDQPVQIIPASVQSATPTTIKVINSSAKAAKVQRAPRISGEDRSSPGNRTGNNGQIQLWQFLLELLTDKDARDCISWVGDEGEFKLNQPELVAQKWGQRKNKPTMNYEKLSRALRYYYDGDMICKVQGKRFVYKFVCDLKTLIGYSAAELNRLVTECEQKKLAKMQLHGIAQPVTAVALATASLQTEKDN
# Summary of the method: as §1
# ERG = target: T4, ERG (Homo sapiens, UniProt P11308 1-479); conditions: protein: recombinant; tags: N-terminal GST; dsDNA, one strand shown
# T4 sequence: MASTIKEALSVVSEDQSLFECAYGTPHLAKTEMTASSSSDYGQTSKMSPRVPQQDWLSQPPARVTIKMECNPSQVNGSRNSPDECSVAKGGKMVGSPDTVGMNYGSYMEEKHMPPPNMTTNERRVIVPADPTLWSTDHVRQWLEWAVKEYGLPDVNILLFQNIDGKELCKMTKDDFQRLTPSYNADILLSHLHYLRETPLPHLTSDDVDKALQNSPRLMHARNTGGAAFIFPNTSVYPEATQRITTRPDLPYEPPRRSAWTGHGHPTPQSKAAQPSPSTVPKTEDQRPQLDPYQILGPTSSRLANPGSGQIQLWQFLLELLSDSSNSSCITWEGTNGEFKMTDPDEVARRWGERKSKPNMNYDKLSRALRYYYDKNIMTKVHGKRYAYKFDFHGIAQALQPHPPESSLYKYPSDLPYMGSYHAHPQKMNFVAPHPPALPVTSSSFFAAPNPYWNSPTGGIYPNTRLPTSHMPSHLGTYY
# Summary of the method: as §1
# ELF1 = ELF1 (Homo sapiens, UniProt P32519 1-619); conditions: protein: recombinant; tags: N-terminal GST; dsDNA, one strand shown
# Summary of the method: as §1
# EHF = target: T5, EHF (Homo sapiens, UniProt Q9NZC4 1-300); conditions: protein: recombinant; tags: N-terminal GST; dsDNA, one strand shown
# T5 sequence: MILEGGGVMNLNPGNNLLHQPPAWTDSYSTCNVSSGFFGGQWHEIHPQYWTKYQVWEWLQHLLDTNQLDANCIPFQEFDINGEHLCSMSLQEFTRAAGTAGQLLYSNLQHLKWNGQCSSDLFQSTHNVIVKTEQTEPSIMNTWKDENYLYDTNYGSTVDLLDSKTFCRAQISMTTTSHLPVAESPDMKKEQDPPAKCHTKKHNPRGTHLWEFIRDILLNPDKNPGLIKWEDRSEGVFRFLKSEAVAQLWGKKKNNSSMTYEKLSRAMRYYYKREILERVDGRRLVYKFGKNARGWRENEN
# Summary of the method: as §1
# SPI1 = SPI1 (Homo sapiens, UniProt P17947 1-270); conditions: protein: recombinant; tags: N-terminal GST; dsDNA, one strand shown
# Summary of the method: as §1
# SPIB = SPIB (Homo sapiens, UniProt Q01892 1-262); conditions: protein: recombinant; tags: N-terminal GST; dsDNA, one strand shown
# Summary of the method: as §1
# ELK3 = target: T6, ELK3 (Homo sapiens, UniProt P41970 1-407); conditions: protein: recombinant; tags: N-terminal GST; dsDNA, one strand shown
# T6 sequence: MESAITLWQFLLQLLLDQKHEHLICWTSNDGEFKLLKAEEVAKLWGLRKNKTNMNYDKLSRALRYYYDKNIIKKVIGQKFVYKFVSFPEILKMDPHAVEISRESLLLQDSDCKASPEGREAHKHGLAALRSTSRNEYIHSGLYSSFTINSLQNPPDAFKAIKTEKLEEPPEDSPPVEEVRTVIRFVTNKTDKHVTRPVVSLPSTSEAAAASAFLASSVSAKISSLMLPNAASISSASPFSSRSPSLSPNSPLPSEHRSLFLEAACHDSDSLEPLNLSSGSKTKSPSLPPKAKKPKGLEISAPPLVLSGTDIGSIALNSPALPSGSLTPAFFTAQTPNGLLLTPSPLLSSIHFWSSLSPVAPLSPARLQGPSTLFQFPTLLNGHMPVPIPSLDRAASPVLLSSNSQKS
# Summary of the method: as §1
# FEV = target: T7, FEV (Homo sapiens, UniProt Q99581 1-238); conditions: protein: recombinant; tags: N-terminal GST; dsDNA, one strand shown
# T7 sequence: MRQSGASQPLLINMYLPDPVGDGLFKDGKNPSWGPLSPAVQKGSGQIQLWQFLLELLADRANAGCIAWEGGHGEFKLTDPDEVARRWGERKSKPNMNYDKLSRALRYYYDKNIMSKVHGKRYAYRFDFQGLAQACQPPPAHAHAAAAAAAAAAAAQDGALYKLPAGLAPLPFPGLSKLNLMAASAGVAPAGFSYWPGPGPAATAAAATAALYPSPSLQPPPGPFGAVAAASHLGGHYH
# Summary of the method: as §1
# ETV5 = ETV5 (Homo sapiens, UniProt P41161 1-510); conditions: protein: recombinant; tags: N-terminal GST; dsDNA, one strand shown
# Summary of the method: as §1
# HSF1 = HSF1 (Homo sapiens, UniProt Q00613 1-529); conditions: protein: recombinant; tags: N-terminal GST; chain copies: 3; dsDNA, one strand shown
# Summary of the method: as §1
# SPIC = target: T8, SPIC (Homo sapiens, UniProt Q8N5J4 1-248); conditions: protein: recombinant; tags: N-terminal GST; dsDNA, one strand shown
# T8 sequence: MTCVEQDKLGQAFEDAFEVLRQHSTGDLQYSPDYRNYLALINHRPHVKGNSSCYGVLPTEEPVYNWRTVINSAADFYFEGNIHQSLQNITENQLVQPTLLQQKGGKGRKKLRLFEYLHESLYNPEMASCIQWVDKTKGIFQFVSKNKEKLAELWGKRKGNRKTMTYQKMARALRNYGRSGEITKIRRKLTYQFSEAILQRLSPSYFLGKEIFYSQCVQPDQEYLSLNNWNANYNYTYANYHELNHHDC
# Summary of the method: as §1
# ELF4 = ELF4 (Homo sapiens, UniProt Q99607 1-663); conditions: protein: recombinant; tags: N-terminal GST; dsDNA, one strand shown
# Summary of the method: as §1
# ELK4 = target: T9, ELK4 (Homo sapiens, UniProt P28324-2 1-405); conditions: protein: recombinant; tags: N-terminal GST; dsDNA, one strand shown
# T9 sequence: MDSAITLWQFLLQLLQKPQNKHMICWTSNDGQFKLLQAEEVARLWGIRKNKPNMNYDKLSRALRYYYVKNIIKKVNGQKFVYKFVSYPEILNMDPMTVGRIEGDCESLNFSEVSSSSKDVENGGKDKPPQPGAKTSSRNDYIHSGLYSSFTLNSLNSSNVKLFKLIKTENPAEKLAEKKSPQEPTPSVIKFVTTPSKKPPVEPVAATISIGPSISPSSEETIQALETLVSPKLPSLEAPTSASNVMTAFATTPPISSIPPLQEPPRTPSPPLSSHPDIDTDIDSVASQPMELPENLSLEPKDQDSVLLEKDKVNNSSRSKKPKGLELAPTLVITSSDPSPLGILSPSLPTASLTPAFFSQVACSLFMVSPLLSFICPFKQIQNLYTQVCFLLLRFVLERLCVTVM
# Summary of the method: as §1
# ETV2 = target: T10, ETV2 (Homo sapiens, UniProt O00321 1-342); conditions: protein: recombinant; tags: N-terminal GST; dsDNA, one strand shown
# T10 sequence: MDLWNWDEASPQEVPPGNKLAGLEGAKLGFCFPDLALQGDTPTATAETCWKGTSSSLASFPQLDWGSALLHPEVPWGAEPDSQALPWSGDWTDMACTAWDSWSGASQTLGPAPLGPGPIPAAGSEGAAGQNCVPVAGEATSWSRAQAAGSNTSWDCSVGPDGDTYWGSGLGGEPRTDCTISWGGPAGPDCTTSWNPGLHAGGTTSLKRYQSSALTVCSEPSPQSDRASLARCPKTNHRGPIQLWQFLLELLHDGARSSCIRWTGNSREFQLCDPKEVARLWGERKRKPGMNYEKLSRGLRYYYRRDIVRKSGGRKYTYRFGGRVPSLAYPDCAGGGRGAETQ
# Summary of the method: as §1
# ELF3 = target: T11, ELF3 (Homo sapiens, UniProt P78545 1-371); conditions: protein: recombinant; tags: N-terminal GST; dsDNA, one strand shown
# T11 sequence: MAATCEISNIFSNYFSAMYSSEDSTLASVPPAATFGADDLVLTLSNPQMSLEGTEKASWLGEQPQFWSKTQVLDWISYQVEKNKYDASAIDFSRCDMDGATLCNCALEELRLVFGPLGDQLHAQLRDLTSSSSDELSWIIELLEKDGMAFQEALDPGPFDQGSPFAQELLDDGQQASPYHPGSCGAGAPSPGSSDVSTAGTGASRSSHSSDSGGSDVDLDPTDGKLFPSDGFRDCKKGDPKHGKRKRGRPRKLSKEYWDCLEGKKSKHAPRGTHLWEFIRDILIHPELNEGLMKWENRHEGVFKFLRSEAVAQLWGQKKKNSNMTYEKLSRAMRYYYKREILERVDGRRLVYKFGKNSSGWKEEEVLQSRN
# Summary of the method: as §1
# CRX = CRX (Homo sapiens, UniProt O43186 1-299); conditions: protein: recombinant; tags: N-terminal GST; dsDNA, one strand shown
# Summary of the method: as §1
# ETV1 = ETV1 (Homo sapiens, UniProt P50549 1-477); conditions: protein: recombinant; tags: N-terminal GST; dsDNA, one strand shown
# Summary of the method: as §1
# Sequence of ETV5 (P41161 whole entry): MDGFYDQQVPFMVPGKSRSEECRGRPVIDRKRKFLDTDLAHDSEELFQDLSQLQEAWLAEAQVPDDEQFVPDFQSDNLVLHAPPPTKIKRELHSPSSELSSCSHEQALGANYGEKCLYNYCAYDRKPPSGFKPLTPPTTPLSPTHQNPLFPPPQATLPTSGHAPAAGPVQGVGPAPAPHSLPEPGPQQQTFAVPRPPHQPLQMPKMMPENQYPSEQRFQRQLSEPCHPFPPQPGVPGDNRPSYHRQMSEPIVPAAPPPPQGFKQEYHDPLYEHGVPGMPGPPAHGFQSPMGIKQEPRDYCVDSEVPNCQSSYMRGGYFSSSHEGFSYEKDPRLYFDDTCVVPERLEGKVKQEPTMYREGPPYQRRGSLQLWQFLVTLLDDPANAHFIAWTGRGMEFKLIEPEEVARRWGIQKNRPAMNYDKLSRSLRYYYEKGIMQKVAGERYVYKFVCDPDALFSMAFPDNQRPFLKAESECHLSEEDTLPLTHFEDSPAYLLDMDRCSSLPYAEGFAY
# Sequence of ETV1 (P50549 whole entry): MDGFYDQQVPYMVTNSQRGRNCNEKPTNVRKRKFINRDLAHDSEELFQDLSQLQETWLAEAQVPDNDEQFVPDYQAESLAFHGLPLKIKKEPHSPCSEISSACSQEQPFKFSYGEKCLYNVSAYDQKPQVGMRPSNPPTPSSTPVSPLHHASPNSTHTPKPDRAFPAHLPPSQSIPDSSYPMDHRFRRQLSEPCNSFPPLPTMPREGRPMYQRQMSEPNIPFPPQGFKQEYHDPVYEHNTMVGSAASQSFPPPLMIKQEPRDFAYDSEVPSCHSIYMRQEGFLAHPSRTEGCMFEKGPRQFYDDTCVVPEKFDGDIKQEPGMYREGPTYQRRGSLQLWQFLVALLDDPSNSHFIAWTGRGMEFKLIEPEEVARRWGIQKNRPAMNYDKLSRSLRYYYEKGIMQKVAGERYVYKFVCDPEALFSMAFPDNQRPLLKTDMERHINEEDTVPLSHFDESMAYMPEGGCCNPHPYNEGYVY
# Sequence of HSF1 (Q00613 whole entry): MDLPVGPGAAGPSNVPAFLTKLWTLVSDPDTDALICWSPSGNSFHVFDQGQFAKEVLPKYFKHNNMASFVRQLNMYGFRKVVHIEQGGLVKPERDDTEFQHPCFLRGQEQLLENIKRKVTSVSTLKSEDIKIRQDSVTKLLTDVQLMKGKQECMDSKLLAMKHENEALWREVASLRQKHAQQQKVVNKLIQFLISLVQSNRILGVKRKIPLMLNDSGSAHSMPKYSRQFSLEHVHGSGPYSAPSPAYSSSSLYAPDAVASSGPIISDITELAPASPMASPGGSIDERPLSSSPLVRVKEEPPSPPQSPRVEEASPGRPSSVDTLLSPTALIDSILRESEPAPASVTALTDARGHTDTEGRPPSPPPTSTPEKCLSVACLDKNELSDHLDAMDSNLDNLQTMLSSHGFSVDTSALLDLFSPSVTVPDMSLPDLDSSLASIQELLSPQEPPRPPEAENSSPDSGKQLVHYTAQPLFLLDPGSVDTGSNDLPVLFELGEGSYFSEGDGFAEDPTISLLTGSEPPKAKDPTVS
# Sequence of ELF4 (Q99607 whole entry): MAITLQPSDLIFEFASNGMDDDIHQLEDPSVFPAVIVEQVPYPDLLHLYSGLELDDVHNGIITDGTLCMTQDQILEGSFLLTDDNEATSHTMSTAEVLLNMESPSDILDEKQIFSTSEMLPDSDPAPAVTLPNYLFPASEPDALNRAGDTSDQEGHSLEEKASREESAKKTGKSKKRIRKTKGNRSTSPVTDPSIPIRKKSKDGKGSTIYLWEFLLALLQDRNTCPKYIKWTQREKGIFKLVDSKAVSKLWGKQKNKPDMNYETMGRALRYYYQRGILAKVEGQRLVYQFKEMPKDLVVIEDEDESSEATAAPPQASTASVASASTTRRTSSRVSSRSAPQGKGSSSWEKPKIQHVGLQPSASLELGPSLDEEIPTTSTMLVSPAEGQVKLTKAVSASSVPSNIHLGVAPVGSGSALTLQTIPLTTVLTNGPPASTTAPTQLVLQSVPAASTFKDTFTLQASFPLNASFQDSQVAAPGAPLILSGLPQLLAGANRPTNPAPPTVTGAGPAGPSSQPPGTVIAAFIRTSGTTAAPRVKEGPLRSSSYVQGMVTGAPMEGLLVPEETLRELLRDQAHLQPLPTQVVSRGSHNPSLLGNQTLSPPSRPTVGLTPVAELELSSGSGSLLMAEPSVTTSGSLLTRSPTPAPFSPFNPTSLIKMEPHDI
# Sequence of ELF1 (P32519 whole entry): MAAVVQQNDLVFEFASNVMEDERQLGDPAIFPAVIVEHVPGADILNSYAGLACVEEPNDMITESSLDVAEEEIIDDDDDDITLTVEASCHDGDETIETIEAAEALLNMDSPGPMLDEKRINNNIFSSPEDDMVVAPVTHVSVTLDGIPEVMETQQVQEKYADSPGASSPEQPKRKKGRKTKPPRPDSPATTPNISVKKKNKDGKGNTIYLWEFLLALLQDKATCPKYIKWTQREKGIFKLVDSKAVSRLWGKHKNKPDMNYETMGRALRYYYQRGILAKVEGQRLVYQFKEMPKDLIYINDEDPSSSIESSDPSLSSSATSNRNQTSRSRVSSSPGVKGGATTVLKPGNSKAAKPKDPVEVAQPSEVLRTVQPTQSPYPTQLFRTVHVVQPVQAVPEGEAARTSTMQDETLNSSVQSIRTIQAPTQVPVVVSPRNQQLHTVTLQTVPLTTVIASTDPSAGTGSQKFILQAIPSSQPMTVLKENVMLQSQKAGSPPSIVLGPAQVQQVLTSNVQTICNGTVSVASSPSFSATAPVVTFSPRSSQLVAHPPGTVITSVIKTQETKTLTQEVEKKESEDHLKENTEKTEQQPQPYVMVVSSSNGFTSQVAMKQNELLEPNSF
# Sequence of SPIB (Q01892 whole entry): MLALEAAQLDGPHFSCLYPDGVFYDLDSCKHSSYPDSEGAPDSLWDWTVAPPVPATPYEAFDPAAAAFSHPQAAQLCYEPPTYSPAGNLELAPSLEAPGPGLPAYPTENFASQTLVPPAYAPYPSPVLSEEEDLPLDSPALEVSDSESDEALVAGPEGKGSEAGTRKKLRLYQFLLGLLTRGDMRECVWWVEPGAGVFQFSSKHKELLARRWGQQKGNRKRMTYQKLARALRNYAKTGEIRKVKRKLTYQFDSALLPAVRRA
# Sequence of CRX (O43186 whole entry): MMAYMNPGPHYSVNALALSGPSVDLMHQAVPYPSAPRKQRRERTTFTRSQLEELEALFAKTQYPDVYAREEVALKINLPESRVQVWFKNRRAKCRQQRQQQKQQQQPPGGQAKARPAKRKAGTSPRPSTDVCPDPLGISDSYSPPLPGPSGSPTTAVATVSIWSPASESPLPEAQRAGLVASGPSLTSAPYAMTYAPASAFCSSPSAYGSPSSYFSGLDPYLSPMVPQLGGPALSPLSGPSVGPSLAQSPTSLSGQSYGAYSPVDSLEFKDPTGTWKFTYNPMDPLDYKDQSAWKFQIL
sequence,measurement,setting,value
CTTGAT,binding signal,FLI1,"1.52 fold enrichment (6-mer frequency, TF over GST control)"
same,binding signal,ELK1,"1.53 fold enrichment (6-mer frequency, TF over GST control)"
same,binding signal,GABPA,"1.52 fold enrichment (6-mer frequency, TF over GST control)"
same,binding signal,ERG,"1.34 fold enrichment (6-mer frequency, TF over GST control)"
same,binding signal,ELF1,"1.42 fold enrichment (6-mer frequency, TF over GST control)"
same,binding signal,EHF,"1.51 fold enrichment (6-mer frequency, TF over GST control)"
same,binding signal,SPI1,"1.27 fold enrichment (6-mer frequency, TF over GST control)"
same,binding signal,SPIB,"1.41 fold enrichment (6-mer frequency, TF over GST control)"
same,binding signal,ELK3,"1.34 fold enrichment (6-mer frequency, TF over GST control)"
same,binding signal,FEV,"1.38 fold enrichment (6-mer frequency, TF over GST control)"
same,binding signal,ETV5,"1.43 fold enrichment (6-mer frequency, TF over GST control)"
same,binding signal,HSF1,"1.44 fold enrichment (6-mer frequency, TF over GST control)"
same,binding signal,SPIC,"1.41 fold enrichment (6-mer frequency, TF over GST control)"
same,binding signal,ELF4,"1.43 fold enrichment (6-mer frequency, TF over GST control)"
same,binding signal,ELK4,"1.43 fold enrichment (6-mer frequency, TF over GST control)"
same,binding signal,ETV2,"1.43 fold enrichment (6-mer frequency, TF over GST control)"
same,binding signal,ELF3,"1.38 fold enrichment (6-mer frequency, TF over GST control)"
same,binding signal,CRX,"1.57 fold enrichment (6-mer frequency, TF over GST control)"
same,binding signal,ETV1,"1.29 fold enrichment (6-mer frequency, TF over GST control)"
